# The whole screen tested about 310,000 compounds, of which about 14,000 (4.5%) showed an effect of 50% or more. Effects have a minus sign here. Shown is part of a subset that was picked to be rich in strong results.
# Target: human ether-à-go-go-related gene (hERG) potassium channel (human, UniProt Q12809)
# Assay: primary screen, population patch clamp on CHO cells stably expressing hERG; higher = less effect of the substance
# 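Further: peak tail current of the secondary pulse compared with the same well before compound.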
# human ether-à-go-go-related gene (hERG) potassium channel, sequence (Q12809 whole entry, looked up): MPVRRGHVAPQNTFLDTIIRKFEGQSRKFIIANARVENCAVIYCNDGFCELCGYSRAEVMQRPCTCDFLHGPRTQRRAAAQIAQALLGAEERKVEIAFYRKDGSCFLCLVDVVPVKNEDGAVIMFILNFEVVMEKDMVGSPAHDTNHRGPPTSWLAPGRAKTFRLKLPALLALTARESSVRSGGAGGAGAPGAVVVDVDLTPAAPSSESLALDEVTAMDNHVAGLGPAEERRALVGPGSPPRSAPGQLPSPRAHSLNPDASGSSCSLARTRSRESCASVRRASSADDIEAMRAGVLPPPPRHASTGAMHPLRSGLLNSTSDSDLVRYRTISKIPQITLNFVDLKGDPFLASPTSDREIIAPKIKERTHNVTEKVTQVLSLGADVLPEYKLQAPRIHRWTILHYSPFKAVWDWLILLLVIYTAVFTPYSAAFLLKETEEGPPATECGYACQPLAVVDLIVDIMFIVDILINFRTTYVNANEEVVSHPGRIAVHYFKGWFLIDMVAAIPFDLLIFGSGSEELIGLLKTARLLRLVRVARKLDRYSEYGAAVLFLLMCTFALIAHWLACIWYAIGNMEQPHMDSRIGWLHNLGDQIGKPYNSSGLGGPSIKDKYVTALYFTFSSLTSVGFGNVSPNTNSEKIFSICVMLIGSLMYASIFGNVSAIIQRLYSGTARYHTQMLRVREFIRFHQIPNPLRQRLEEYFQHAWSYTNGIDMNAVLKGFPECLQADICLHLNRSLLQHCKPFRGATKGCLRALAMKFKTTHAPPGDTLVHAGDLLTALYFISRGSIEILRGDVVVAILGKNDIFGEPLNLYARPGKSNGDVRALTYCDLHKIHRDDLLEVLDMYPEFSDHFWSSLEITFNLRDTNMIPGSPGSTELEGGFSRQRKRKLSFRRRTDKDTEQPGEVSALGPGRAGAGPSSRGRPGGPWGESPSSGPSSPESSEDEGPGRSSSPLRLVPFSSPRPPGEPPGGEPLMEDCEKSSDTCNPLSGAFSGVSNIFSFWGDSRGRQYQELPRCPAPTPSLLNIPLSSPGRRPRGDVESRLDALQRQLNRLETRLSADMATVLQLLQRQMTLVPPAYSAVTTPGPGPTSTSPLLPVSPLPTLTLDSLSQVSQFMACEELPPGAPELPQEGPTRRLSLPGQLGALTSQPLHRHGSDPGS
row,Structure (SMILES),"hERG current change (%, negative = inhibition) at 10uM"
1,Cc1ccc(S(=O)(=O)N2CCCC(C)C2)cc1 (stereo not shown),12.9%
2,CC(=O)Nc1ccccc1C(=O)C(=O)Nc1ccc(C)c(F)c1,24.3%
3,CCOC(=O)c1c(C)n(C)c2cc(Br)c(C(=O)OC)cc12,-11.1%
4,O=C(Nc1ncccc1O)c1ccc(Cl)c(S(=O)(=O)N2CCCCCC2)c1,-61%
5,O=C(NCc1ccco1)c1cc(-c2ccncc2)nc2ccccc12,-18.5%
6,CCOc1ccc(C2CC(c3cccc(OC)c3OC)n3nnnc3N2)cc1Cl (stereo not shown),-19.2%
7,CC(C)C(NC(=O)C1CCCCC1)C(=O)Nc1ccncc1 (stereo not shown),9.18%
8,O=[N+]([O-])c1ccc(N2CCN(c3ccc(F)cc3)CC2)cn1,-48.7%
9,Cc1cc(C)c2c(CN3CCN(Cc4ccccc4)CC3)cc(=O)oc2c1.Cl,-66.9%
10,Brc1cccc(-c2nnc3sc(CN4CCCCC4)cn23)c1,-11%
11,COC(=O)c1cc(S(=O)(=O)NCC2CCN(Cc3ccc(F)cc3)CC2)c[nH]1,-57%
12,O=C(COc1cc(Cl)c(Cl)cc1Cl)NCCN1CCOCC1,-7.1%
13,COc1ccc(CN2CN(C3CCCC3)CSC2=S)cc1,2.66%
14,CSc1cccc(CN2CCC(CO)(Cc3ccccc3)CC2)c1,-44.8%
15,CCOC(=O)C(C)Oc1ccc(OCc2ccccc2)cc1 (stereo not shown),20.1%
16,CCn1c(CN2CCN(CCO)CC2)nc2ccccc21,5.04%
17,Clc1ccc(CN(CC2CCCO2)C(c2cccs2)c2nnnn2C2CCCC2)cc1 (stereo not shown),3.97%
18,O=C(CSc1nc(-c2ccco2)cc(C(F)(F)F)n1)N1CCSCC1,-19.9%
19,O=C(Nc1ccccc1)N1CCN(CCc2ccccc2)CC1,-14.5%
20,Cc1ccccc1C(=O)Nc1ccnn1C1CCN(C(=O)c2cnsn2)CC1,-30.4%

row,Structure (SMILES),"hERG current change (%, negative = inhibition) at 10uM"
1,COC(=O)c1cccc(S(=O)(=O)N2CCC(NC(=O)NC34CC5CC(CC(C5)C3)C4)CC2)c1,4.44%
2,O=C(COC(=O)CCc1nc2ccccc2s1)NC(=O)NCc1ccco1,-11.4%
3,COc1cccc(-n2c(COc3ccccc3C)nnc2SCC(=O)O)c1,1.56%
4,Cl.Nc1nonc1C(=O)NCCNCc1ccccc1OCc1ccccc1F,-60.5%
5,CC(=O)Nc1cc(NC(C)=O)cc(-c2nc3ccccc3[nH]2)c1,3.84%
6,CCCCCCn1c(N(CC)CC)nc2c1c(=O)[nH]c(=O)n2C,-63.6%
7,CC1CCC2CCCCC2N1C(=O)c1cc([N+](=O)[O-])cc([N+](=O)[O-])c1 (stereo not shown),2.18%
8,O=C1CC(C(=O)N2CCN(c3ccc(F)cc3)CC2)CN1CCc1ccccc1 (stereo not shown),-50.5%
9,Cc1cccc(NC(=O)NC2CC3CCC(C2)N3Cc2ccco2)c1 (stereo not shown),-2.61%
10,CCc1ccc(Nc2n[n+](-c3ccccc3)c(-c3ccc(SC)cc3)s2)cc1.[Cl-],-2.72%
11,COC(=O)c1cc(C(=O)Nc2ccc(Cl)cn2)cc([N+](=O)[O-])c1,-19%
12,COC(=O)c1c(C)[nH]c(C)c1-c1ccccc1,-5.37%
13,O=S(=O)(Nc1nc2ccccc2nc1NCC1CCCO1)c1ccc(F)cc1 (stereo not shown),-1.06%
14,CC(=O)Nc1ccc(NC(=O)Nc2ccccc2)cc1,10.5%
15,CCN1/C(=C/c2ccc3cccc(C)c3[n+]2CC)Sc2ccccc21.[I-],-75%
16,C=CCN(CC=C)C(=S)NC(=O)c1ccc(OC)c(Br)c1,5.1%
17,CC(=O)NC(Cc1cccc(F)c1)C(=O)NC1CCN(C(=O)c2ccc(C)cc2)CC1 (stereo not shown),33%
18,CCOC(=O)c1[nH]c2ccccc2c1NC(=O)C1CCCC1,3.28%
19,Cc1ccc(C(=O)N/C(=C/c2ccc(C(C)C)cc2)C(=O)NCCCN2CCOCC2)cc1,-65.8%
20,CN(C)CCCN(C(=O)c1ccc(S(=O)(=O)N(C)C)cc1)c1nc2cc3c(cc2s1)OCO3.Cl,15.5%

row,Structure (SMILES),"hERG current change (%, negative = inhibition) at 10uM"
1,O=C(O)c1ccc(NC(=O)C2CCCCC2)cc1,-7.8%
2,Cc1nc2c3cc(Cl)ccc3n(CCN3CCCCC3)c2s1.Cl,-70%
3,COc1ccc(CNc2nc3ccccc3n2Cc2ccccc2)cc1OC,-44.7%
4,COc1ccc(CCNC(=O)c2ccc(Cl)c(S(=O)(=O)N3CCCC3)c2)cc1,-56.6%
5,CCOC(=O)c1cc(-c2ccncc2)nc2c1c(C)nn2-c1ccccn1,-63.3%
6,O=C(CN1CCC(O)(c2ccc3c(c2)OCO3)CC1)NC1CCCCC1,3.07%
7,O=C(NCc1cccs1)c1ccccc1F,-3.47%
8,CC(=O)Nc1nc(C)c(Oc2ccc(Cl)cc2Cl)c(=O)[nH]1,10.5%
9,CC(=O)N=c1c(C#N)cc2c(=O)n3ccccc3nc2n1Cc1ccccc1,-40.2%
10,Cc1ccc(C(=O)NCCN2C3=NC[C@H](Cc4ccc(O)cc4)N3C[C@H]2Cc2ccc(O)cc2)cc1Br,-51.7%
11,COc1cccc(CNC(=O)CSc2ccc(-c3ccco3)nn2)c1,2.15%
12,Cc1c(OC(C)C(=O)NC2CC(C)(C)NC(C)(C)C2)ccc2c3c(c(=O)oc12)CCC3 (stereo not shown),12.5%
13,Nc1nc(Cl)nc2ccc(Br)cc12,7.87%
14,CCOC(=O)c1c(CSc2ccccc2)n(C)c2ccc(O)c(CN3CCN(C)CC3)c12,-22.6%
15,Cc1ccc2nc(N3CCN(c4ccccc4)CC3)c(C=O)c(=O)n2c1,11.5%
16,O=C(CN1CCOCC1)Nc1ncc(Cc2cccc(Cl)c2)s1,-43%
17,CC1(c2ccccc2)NC(=O)N(CC(=O)Nc2ccc(N3CCOCC3)cc2N2CCOCC2)C1=O (stereo not shown),6.74%
18,CC1CN(C(=O)CS(=O)(=O)Cc2ccccc2)CC(C)O1 (stereo not shown),17.1%

# From paper PMC4336329 (PLoS ONE, 2015)
